# Screening data: PubChem, National Center for Advancing Translational Sciences (NCATS)
# D2 PAM-1: potentiates the human D2 dopamine receptor allosterically; potentiation, % (concentration not given with the values); DiscoveRx D2 beta-arrestin cells, luminescence, 90 min; 100% = 57 uM dopamine signal; P14416; AID 624464; 360,000 compounds, 0.23% hits; in the data active = potentiation above about 50%; inconclusive = mostly about 30% to 49%
# Target sequence (P14416 whole entry, looked up): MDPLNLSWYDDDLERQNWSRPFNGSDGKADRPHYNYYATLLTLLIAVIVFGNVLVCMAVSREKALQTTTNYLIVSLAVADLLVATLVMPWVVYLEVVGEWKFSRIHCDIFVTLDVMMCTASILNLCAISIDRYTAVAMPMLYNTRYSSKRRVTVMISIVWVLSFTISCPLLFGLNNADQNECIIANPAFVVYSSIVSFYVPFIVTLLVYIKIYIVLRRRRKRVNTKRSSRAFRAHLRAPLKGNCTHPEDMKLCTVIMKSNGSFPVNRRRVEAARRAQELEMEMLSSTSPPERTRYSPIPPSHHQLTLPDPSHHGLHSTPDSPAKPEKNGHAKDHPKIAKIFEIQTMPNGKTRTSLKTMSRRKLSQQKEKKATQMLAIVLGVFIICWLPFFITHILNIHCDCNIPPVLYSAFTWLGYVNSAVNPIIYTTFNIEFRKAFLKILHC
#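 D2 cells co-treated with compound plus 50 nM dopamine (EC20) for 90 min at 37 deg C to detect potentiation. Beta-arrestin recruitment was read as enzyme-fragment luminescence after 1 h at ambient temperature. Full response was set by 57 uM dopamine.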
# D2 ag-1: activates the human D2 dopamine receptor. HEK293 T-REx D2 cells, calcium flux agonist mode. activation, % at 2 µM. 340,000 compounds, 0.53% hits. AID 485358;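 active = activation over 3 SD above normal in the single-dose calcium agonist read, cut at about 30% in these data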; note: 0% is about no effect
#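 HEK293 Trex D2 cells, tetracycline-induced, o/n 30 C 5% CO2; no-wash Ca dye, RT 30–90 min; 10-cycle baseline, 23 nl cpd added, kinetic Ca read 180 s; agonist hits = positive Ca response.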
# D2 PAM-2: D2 dopamine receptor (human) potentiation; P14416; AID 485347; HEK293 T-REx D2, calcium flux, EC20 dopamine potentiation; 340,000 compounds, 0.34% hits; potentiation, % at 10 µM;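 active = potentiation over 3 SD above the plate norm, cut at about 30% in these data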; note: 0% is about no effect
#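 Primary screen. Calcium kinetics in induced HEK293 T-REx D2 cells: compound pre-addition 180 s, EC20 dopamine, 180 s more.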
# D2 antagonist: antagonizes the human D2 dopamine receptor. 340,000 compounds, 2% hits. HEK293 TREx D2 cells, calcium flux, dopamine EC80. inhibition, % at 10 µM. AID 485344. P14416; in the data active = inhibition above about 30%; inactive = below that, where a call was filed; note: 0% is about no effect
#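 Overnight-induced (tetracycline, 30 C) HEK293 T-REx cells carrying force-coupled D2 receive a no-wash calcium dye, then compound, then EC80 dopamine at 180 s; signals are read kinetically throughout.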
# D2 ag-2: activates the human D2 dopamine receptor | DiscoveRx PathHunter D2 beta-arrestin, luminescence, 90 min; 100% = 57 uM dopamine signal | AID 624465 | activation, % (concentration not given with the values) | 360,000 compounds, 0.084% hits | P14416; in the data active = activation above about 40%; inconclusive = between about 15% and that limit
#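 Agonist mode: compounds alone added to overnight-plated D2 PathHunter cells for 90 min at 37 C, with 57 uM final dopamine (EC100) defining full response. Beta-arrestin recruitment detected by chemiluminescent reagent, read after 1 h at ambient temperature.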
# * marks the source's active call; other numbers are inactive results; ? = inconclusive; . = not tested or not shown. Compounds with a hit are over-represented: about 2.4% of the library has one in this group of screens.
SMILES,D2 PAM-1,D2 ag-1,D2 PAM-2,D2 antagonist,D2 ag-2
Clc1ccc(-c2ccc(CN3CCCCC3)o2)cc1,-66,0,-28,78*,-3
COCCCN1CCN(C2Cc3ccccc3Sc3ccc(Cl)cc32)CC1 (stereo unspecified),-42,1,-28,107*,-3
COCCn1c(=O)[nH]c2cc(C(=O)Nc3cccc(F)c3)ccc2c1=O,-7,40*,-18,20,3
Cc1cc(C(=O)OCC(=O)NCc2ccccc2)c2ccccc2n1,-22,.,.,.,7
C=CCN(c1ccccc1)S(=O)(=O)c1cccc(C(=O)NC2CCN(Cc3ccccc3)CC2)c1,-32,0,-10,66*,-4
OCC[C@@H]1C[C@H](O)[C@@H](O)[C@@]2(Cc3ccccc3CO2)O1,-14,-1,3,5,-2
O=C(COC(=O)c1ccc(Sc2ccccc2)c([N+](=O)[O-])c1)NC1CCS(=O)(=O)C1 (stereo unspecified),-12,1,8,32*,-1
CCOc1ccc2c(c1)C(C)=CC(C)(C)N2C(=O)Nc1ccccc1,14,0,34*,2,6
N/C(=N\OC(=O)c1ccc(Cl)cc1)c1cccnc1,27,0,-10,8,?
O=C(NC1CC2CCC(C1)N2Cc1ccco1)c1ccccc1 (stereo unspecified),-37,.,-5,.,-1
CCCn1c(SCC(=O)NNC(=O)c2ccccc2)nnc1-c1cccnc1,-16,-2,4,32*,-3
CCOC(=O)C1=NN(C(=O)c2ccc(C)cc2)C(O)(c2ccc(Cl)cc2)C1 (stereo unspecified),-14,31*,-3,22,-4
CCOC(=O)N1CCN(C(=O)c2ccc(OCC)c(OCC)c2)CC1,-20,0,1,33*,-5
c1c(C2CCCCC2)n[nH]c1CN1CCCCC1,-42,0,-22,40*,-1
CN(C)CC(O)COc1cccc(OCC(O)CN(C)C)c1 (stereo unspecified),-4,0,-5,55*,-3
CCOc1ccc(OCC)c(NS(=O)(=O)c2c(C)[nH]c(=O)[nH]c2=O)c1,.,0,-8,.,.
Cc1ccc(NC(=O)C(C)OC(=O)Cn2cnc3ccccc3c2=O)cc1 (stereo unspecified),17,0,1,7,-1
CCCN1CC=C2C(C#N)=C(N)C(C#N)(C#N)C(c3cccc(OC)c3OC)C2C1 (stereo unspecified),-25,57*,-15,5,-3
CCC(=O)c1ccccc1OCCCN1CCC(Cc2ccccc2)CC1,-11,0,-34,97*,1
COc1cc(Br)c(CCNC(=O)c2ccco2)cc1OC,-6,0,-4,36*,-2
O=C(c1cccc(C(F)(F)F)c1)C1CCCN(C(=O)Cn2cncn2)C1 (stereo unspecified),-11,0,-5,-4,-8
COc1ccc(Br)cc1CNC(=O)c1cc(=O)[nH]c2ccc(S(=O)(=O)N3CCCCC3)cc12,.,-1,-14,.,.
CN1CC[n+]2c(CN3C(=O)c4ccccc4C3=O)csc21,-3,1,3,45*,-1
Cc1nn(Cc2ccc([N+](=O)[O-])cc2)c(=O)n1-c1ccc(F)cc1,-14,0,17,-17,-3
COc1ccc(-c2coc3c2c(C)cc2oc(=O)c(CC(=O)O)c(C)c23)cc1,.,4,-7,.,.
SMILES,D2 PAM-1,D2 ag-1,D2 PAM-2,D2 antagonist,D2 ag-2
COc1ccc(NC(=O)C2(c3ccc(NC(=O)c4ccc(OC)c(OC)c4)cc3)CCCC2)cc1,-2,0,-3,19,5
Cc1ccc(NC(=O)CCN2C(=O)NC3(CCCC3)C2=O)c(C)c1,-7,18,-20,51*,-5
O=C(CN1N=C(c2ccc(Cl)cc2)CCC1=O)NCc1ccc(F)cc1,.,0,17,.,.
Cc1cc(C)cc(OCc2nnc(SCC(=O)N3CCCCC3)o2)c1,-2,-1,44*,-4,-2
Cc1cc(C)nc(SCC(=O)c2ccc([N+](=O)[O-])cc2)n1,76*,0,-6,22,3
CC1=C(C#N)C2(O)C(=O)c3ccccc3C2(O)N1 (stereo unspecified),-4,2,-7,-7,0
CCOc1ccc(Cn2c3ccc(OC)cc3c3nc4ccccc4nc32)cc1,9,2,3,5,1
COc1ccc(OCc2cccc(C(=O)O)c2)cc1,-9,1,3,35*,-1
CN(CCN1CCc2ccccc2C1)Cc1nc(Cc2ccccc2F)no1,-15,-2,-12,41*,1
CC(=O)c1c(N2CCCC2)[nH]c(-c2ccccc2)nc1=S,-20,2,-2,2,-1
COc1ccccc1CNC(=O)N[C@@H](Cc1ccccc1)C(=O)O,-6,0,0,37*,-1
Cc1oc2c(c1C(=O)N1CCC(C)CC1)C(=O)c1ccccc1C2=O,2,0,-12,0,2
O=C(CN1CCN(c2ccc(O)cc2)CC1)N1CCc2ccccc21,-4,0,-25,40*,9
Cc1ccc(-c2nc(S(=O)(=O)c3ccc(F)cc3)c(SCC(=O)NCC3CCCO3)o2)cc1 (stereo unspecified),-3,1,36*,-7,0
CCCCCCCCCCCCCCCCn1cc[n+](CC(C)=O)c1,-7,1,-7,-6,2
COc1cc(C2CC(=O)n3c(nc4ccccc43)S2)cc(OC)c1OC (stereo unspecified),.,0,30*,-2,.
CCOc1ccc(-c2cc3c(=O)n(CC(=O)NCc4ccccc4)ccn3n2)cc1,.,0,-2,.,.
CCOC(=O)c1ccc(NC(=O)C(CC)Sc2nc3ccncc3[nH]2)cc1 (stereo unspecified),.,8,.,.,.
CCN(Cc1ccccc1)C(=O)Cn1c(=O)n(-c2ccccc2)c(=O)c2c1c1cc(C)ccc1n2C,.,-1,-1,.,.
O=C1N[C@@H](Cc2cnc[nH]2)C(=O)N2CCC[C@@H]12,-5,2,-1,45*,-6
Cc1sc2ncn(CC(=O)N3CCN(c4ccccc4F)CC3)c(=O)c2c1S(=O)(=O)N1CCN(c2ncccn2)CC1,.,0,14,.,.
O=C(c1ccc(F)cc1)C1CCN(Cc2cn[nH]c2-c2ccc(F)cc2)CC1,-26,1,-25,94*,-3
